The Inhibition is how much of the control response was suppressed. Read a high Inhibition as a response far below the control.

Here are results for 27 molecules from ChEMBL document CHEMBL1157539, “Thousands of chemical starting points for antimalarial lead identification” (Nature, 2010).

Each structure is given as a SMILES string.

What all share (type): functional
Test [1] concerns Plasmodium falciparum. Description: GSK_TCMDC: Inhibition of Plasmodium falciparum 3D7 in whole red blood cells, using parasite LDH activity as an index of growth. Test compounds present at 2uM.
In test [2] the test system is Plasmodium falciparum. Description: GSK_TCMDC: Inhibition of Plasmodium falciparum Dd2 in whole red blood cells, using parasite LDH activity as an index of growth. Test compounds present at 2uM.
A further test relates to HepG2. The test can be described thus: GSK_TCMDC: Percent inhibition of human HepG2 cell line. Test compounds present at 10uM.

As to `CN1CCN(Cc2cccc(-c3ccc4c(Nc5ccc(F)cc5Cl)ccnc4c3)c2)CC1`, the Inhibition in the test on Plasmodium falciparum [1] is given as 100%; with Plasmodium falciparum [2], 100%; in the test with HepG2, 20%.
With `CCOC(=O)c1cc(C(=O)NCCCCN2CCC(c3cn(C)c4ccccc34)CC2)ccc1-c1ccc(C(F)(F)F)cc1`, the results for the Inhibition in the test with Plasmodium falciparum [1], with Plasmodium falciparum [2] and with HepG2 were 91%, 6% and 25%, respectively.
In the same order, the values of `O=C(c1cc2nc3c(c(C(F)(F)F)n2n1)CCc1ccccc1-3)N1CCN2CCCC2C1` (stereo unspecified) are 94%, 3% and 0%.
With `CCCc1ccc(NC(=O)c2ccc(CN3CCCN(Cc4ccc(OC)cc4)CC3)cc2)cc1.O=C(O)C(F)(F)F`, the Inhibition in the test on Plasmodium falciparum [1] amounted to 81%; in the test with Plasmodium falciparum [2], 0%; in the test with HepG2 it was 47%.
Turning to `CC1(C)CCCN(C(=O)c2cccc(-n3nc(-c4ccc(Cl)cc4)cc3N)c2)C1`, the Inhibition in the test on Plasmodium falciparum [1] turned out to be 100%; in the test with Plasmodium falciparum [2], 98%; with HepG2, 13%.
For `N#Cc1ccc(NC(=O)c2ccc(C(=O)NCCCCN3CCC(c4ccc5c(c4OCCOC4CCCCO4)CCCC5)CC3)cc2)cc1` (stereo unspecified), in that order: 99%, 97% and 72%.
Consider `Cc1cccc2nc(-c3cccc(-c4ccc(NC(=O)c5c[nH]cn5)cc4)c3)[nH]c12`, for which the figures for the Inhibition in the test with Plasmodium falciparum [1], in the test with Plasmodium falciparum [2] and in the test with HepG2 were 100%, 48% and 8%, respectively.
In the case of `O=C(Nc1ccc(C(=O)OCC(c2ccccc2)c2ccccc2)cc1)N[C@@H](Cc1ccc(O)cc1)C(=O)NC1CCN(Cc2ccc(O)cc2)C1.O=C(O)C(F)(F)F` (stereo partly specified), the Inhibition in the test with Plasmodium falciparum [1] was 96%; in the test with Plasmodium falciparum [2], 0%; in the test with HepG2, 0%.
Regarding `Br.CCOC(=O)c1c(CNc2ccncc2)n(C)c2cc(Br)c(OC(C)=O)cc12`, the Inhibition in the test on Plasmodium falciparum [1] worked out at 96%; with Plasmodium falciparum [2], 93%; in the test on HepG2, 0%.
Regarding `COc1c(C2CCN(CCN3CCC(CNC(=O)c4ccc(-c5ccc(C#N)cc5)cc4)CC3)CC2)ccc2c1CCCC2`, the Inhibition is on record as 100% in the test with Plasmodium falciparum [1], 100% in the test on Plasmodium falciparum [2] and 96% in the test on HepG2.
Regarding `CC(Cc1ccc(OCC(=O)NCC2CCN(CCc3cccc(Cl)c3)CC2)cc1)NCCc1cccc(Cl)c1.Cl` (stereo unspecified), the Inhibition amounted to 96% in the test with Plasmodium falciparum [1], 85% with Plasmodium falciparum [2] and 100% in the test with HepG2.
Turning to `O=C(/C=C/c1ccc(Cl)c(Cl)c1)NCCCCCN1CCCC(C(=O)Nc2ccc(Cl)cc2)C1` (stereo unspecified), the values for the Inhibition with Plasmodium falciparum [1], in the test on Plasmodium falciparum [2] and in the test on HepG2 were 98%, 0% and 35%, respectively.
In the same order, the values of `CN(Cc1ccc(-c2ccc(C(F)(F)F)cc2)cc1)C(=O)Cn1c(CCc2cccc(F)c2F)cc(=O)c2ccc(OCC3CCCN3C)cc21.O=C(O)C(O)C(O)C(=O)O` (stereo unspecified) are 87%, 37% and 100%.
For `Cc1cccc2nc(-c3cccc(-c4cccc(NC(=O)NC5CC5c5ccccc5)c4)c3)[nH]c12` (stereo unspecified), the figures for the Inhibition with Plasmodium falciparum [1], in the test on Plasmodium falciparum [2] and with HepG2 were 98%, 28% and 0%, respectively.
For `O=C(/C=C/c1ccc(Cl)c(Cl)c1)NCCCCCN1CCC(NC(=O)Nc2ccc(Br)cc2)CC1`, in that order: 100%, 7% and 36%.
In the same order, the values of `CCNc1cc(C(=O)N[C@@H](Cc2ccccc2)[C@H](O)CNC(C)CCCC(C)C)cc(N2CCCS2(=O)=O)c1.O=CO` (stereo partly specified) are 99%, 98% and 2%.
In the same order, the values of `CC(C)c1ccc(OCC(O)CN(C)C(C)C(O)c2ccccc2)c(Br)c1.Cl` (stereo unspecified) are 95%, 97% and 36%.
As to `Clc1cc2c(Nc3ccc(Oc4ccccc4)cc3)ccnc2cc1-c1ccc(CNCCN2CCOCC2)o1`, the Inhibition with Plasmodium falciparum [1] stood at 100%; with Plasmodium falciparum [2] it was 89%; in the test with HepG2, 0%.
For `Nc1nc(N)c2c(ccc3c2ccn3Cc2cc3c(cc2Cl)OCO3)n1`, in that order: 95%, 94% and 58%.
As for `Cc1cc2nc(-c3ccc(C(=O)NC4CCN(Cc5ccccc5)CC4)cc3)[nH]c2cc1C`, the Inhibition in the test on Plasmodium falciparum [1] turned out to be 93%; with Plasmodium falciparum [2], 99%; in the test with HepG2 it was 0%.
For `CCOc1cc(C)ccc1C1CCN(CCCCNC(=O)c2nc(-c3ccc(C(F)(F)F)cc3)[nH]c2C)CC1.Cl`, in that order: 100%, 98% and 30%.
For `Cc1cc(N(CCO)CCCN2CCCCC2)nc(Nc2ccc(Cl)cc2)n1.Cl`, in that order: 100%, 18% and 12%.
For `CS(=O)(=O)c1ccc(-n2nc(C(F)(F)F)cc2-c2ccc(C=NOCC(=O)O)o2)cc1`, in that order: 87%, 0% and 0%.
With `O=C(Nc1ccc(Cl)cc1)Nc1cccc(-c2ccc(-c3nc4cc(F)ccc4[nH]3)cc2)c1`, the Inhibition in the test on Plasmodium falciparum [1] is 100%; in the test on Plasmodium falciparum [2], 99%; with HepG2, 73%.
For `COc1ccc2c(c1)S(=O)(=O)N=C(N1CCCC1c1ccc(Cl)c(Cl)c1)N2C.O=C(O)C(F)(F)F` (stereo unspecified), in that order: 89%, 19% and 0%.
With `Cc1c(N)ccc2[nH]c(-c3ccc(N)cc3)nc12`, the Inhibition in the test with Plasmodium falciparum [1] was 97%; in the test on Plasmodium falciparum [2], 40%; in the test with HepG2, 0%.
Turning to `CN(CCS(C)(=O)=O)Cc1ccc(-c2ccc3ncnc(Nc4ccc(OCc5cccc(F)c5)c(Cl)c4)c3c2)o1.Cc1ccc(S(=O)(=O)O)cc1`, the Inhibition in the test with Plasmodium falciparum [1] came to 100%; in the test on Plasmodium falciparum [2], 65%; in the test with HepG2, 25%.
